# Assay outcomes: PubChem, Broad Institute
# Hits are enriched below; roughly 0.9% of the tested compounds scored in any of these assays.
# A1 inh: inducers of caspase activity in MEF A1-2A-BIM cells, primary screen, A1 inhibitor project, cell-based, CaspaseGlo luminescence; caspase-Glo luminescence, 3 h; percent of clofoctol signal, DMSO as zero; caspase activation, % (concentration not given with the values); hit rate 0.51% among 21,000; AID 2241, 2010;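 active = most replicate scores above 10, or exactly half above 10 with mean activity above 10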;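 note: effector caspase 3 and 7 activity cleaving a DEVD luciferin substrate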
# BJeLR viab HTS: BJeLR cell viability loss, primary screen, luminescence, CellTiterGlo ATP. BJeLR fibroblasts viability, 48 h; HRASV12, hTERT and SV40 LT/ST transformed. viability loss activity score, % (no concentration beside the values). hit rate 0.64% among 30,000. AID 2275, 2010; in the data active = viability loss activity score above about 50%;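 note: higher score means fewer live cells and less ATP luminescence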
# Numbers without * were called inactive; x = no result shown.
SMILES,A1 inh,BJeLR viab HTS
COC(=O)c1ccc(Nc2cc(C)nc3ccccc23)cc1,-1,62*
Cc1cc(C)cc(NC(=O)c2ccc3c(c2)NC(=O)c2ccccc2S3)c1,3,25
O=C1c2ccccc2C(=O)N1C(CO)C(O)c1ccccc1 (stereo unspecified),-2,4
COC(=O)Cn1c(Cl)nc2c1c(=O)n(C)c(=O)n2C,0,1
CN1C(=O)[C@@]2(Cc3ccccc3)SSS[C@]1(CO)C(=O)N2C,31*,87*
Cn1c2ccccc2c2c3c(c4c5ccccc5n(CCC#N)c4c21)CNC3=O,28*,21
Cc1ccc(C(=O)c2oc3ccccc3c2NC(=O)C2COc3ccccc3O2)cc1 (stereo unspecified),x,3
O=C(O[C@H]1[C@H](Oc2ccccc2COC(=O)C2(O)C=CCCC2=O)O[C@H](CO)[C@@H](O)[C@@H]1O)c1ccccc1 (stereo partly specified),0,58*
COc1ccc2cc3cc(C(=O)NCc4cccs4)sc3nc2c1,x,12
CC1(C)CC[C@@]2(C(=O)O[C@@H]3O[C@H](CO)[C@@H](O)[C@H](O)[C@H]3O)C(C1)C1=CCC3[C@@]4(C)CC[C@@H](O[C@@H]5O[C@H](C(=O)O)[C@@H](O[C@@H]6OC[C@@H](O)[C@H](O)[C@H]6O)[C@H](O)[C@H]5O)C(C)(C)C4CC[C@@]3(C)[C@]1(C)C[C@H]2O (stereo partly specified),0,0
CC(=O)O[C@H]1[C@H](Oc2ccccc2COC(=O)C2(O)C=CCCC2=O)O[C@H](CO)[C@@H](O)[C@@H]1O (stereo partly specified),0,-17
O=C(Cn1ncc2c3ccccc3n(Cc3ccccc3)c2c1=O)NC1CC1,-1,1
CCCc1cc(NCCc2ccccc2)n2c(nc3ccccc32)c1C#N,-1,6
Cn1c2ccccc2c2cnn(CC(=O)O)c(=O)c21,0,-2
O=C1C(SCCO)=C(SCCO)C(=O)c2ccccc21,-4,117*
CCCCc1nnc(NC(=O)Nc2ccc(C)cc2)s1,x,-1
COc1cccc2c1C(=O)c1c(O)c3c(c(O)c1C2=O)C[C@@](O)(C(=O)CO)C[C@@H]3O[C@H]1C[C@H](N)[C@H](O)[C@H](C)O1,16*,109*
O=C1CC2(CCCC2)C(=O)N1c1ccc(I)cc1,x,0
CN(C1=NC(=O)/C(=C\c2ccccc2Cl)S1)c1ccc(O)cc1,0,-2
Nc1nc(Cl)nc2c1ncn2C1OC(CO)[C@H](O)[C@H]1F (stereo partly specified),1,54*
C=C1C(=O)O[C@@H]2C3C(=C(C)[C@@H](O)[C@@H](OC(=O)/C(=C/C)COC(C)=O)[C@@H]12)C(=O)[C@H]1O[C@@]31C (stereo partly specified),1,90*
Nc1nc(Cl)nc2c1ncn2C1C[C@@H](O)C(CO)O1 (stereo partly specified),1,-17
COc1cccc2c1C(=O)c1c(O)c3c(c(O)c1C2=O)C[C@@](O)(C(=O)CO)C[C@@H]3OC1CC(N)C(O)C(C)O1 (stereo partly specified),15*,106*
O=C1c2ccccc2-[n+]2ccc3c([nH]c4ccccc43)c21,-1,130*
CC1OC(O[C@H]2CC[C@@]3(C)C(CC[C@]4(C)C3CC=C3C5CC(C)(C)CC[C@]5(C(=O)OC5OC(CO)C(OC6OC(CO)C(O)C(O)C6O)C(O)C5O)CC[C@]34C)C2(C)C)C(O)C(O)C1OC1OCC(O)(COC2OCC(O)C(OC3OCC(OC4OCC(O)(CO)C4O)C(O)C3O)C2O)C1O (stereo partly specified),0,-5
O=C(Nc1cc(Cl)ccc1Cl)C(O)(c1ccccc1)c1ccccc1,x,4
Cc1ccc2oc(=O)c3cc(C(=O)NCCN4CCCCC4C)sc3c2c1 (stereo unspecified),x,0
